Reference: PubChem BioAssay (NCI)
Compounds without any hit were thinned out: in the full panel of roughly 83,000, 20% have a hit.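 Cell lines were cultured in 96-well plates, exposed to a single compound concentration, and assessed for percent growth 48 hours later.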 Active and inactive are the calls of the source. The calls were made as follows: active = growth percent below 10; inactive = the rest.

Tested on: COLO 205 colon
Test: NCI-60 one-dose screen, 48 h (100 = growth as untreated, 0 = no growth, -100 = all killed)
Settings: 10 µM unless noted

Row | SMILES | growth
1 | CCCC[C@H](NC(=O)[C@H]1CCCN1C)C(=O)N(C)[C@H](C[C@@H](OC(C)=O)c1nc(C(=O)N[C@@H](Cc2ccccc2)C[C@H](C)C(=O)OCC)cs1)C(C)C | -66.7% (active)
2 | COc1ccc2c(c1)c(-c1nc(-c3c[nH]c4ncccc34)cs1)cn2CCCCN1CCCCC1 | -76.2% (active)
3 | COC(=O)[C@H](Cc1ccccc1)NC(=O)c1csc([C@@H](C[C@H](C(C)C)N(C)C(=O)[C@@H](NC(=O)[C@H]2CCCN2C)C2CC2)OC(C)=O)n1 | -26.7% (active)
4 | C[C@]12CC[C@H]3[C@@H](CC[C@]4(O)C[C@@H](O[C@@H]5O[C@H](CO)[C@@H](O[C@@H]6OC[C@@H](O)[C@H](O)[C@H]6O)[C@H](O)[C@H]5O)CC[C@]34C=O)[C@@]1(O)CC[C@@H]2C1=CC(=O)OC1 | 17.8% (inactive)
5 | c1cc2c(c3c1CCNC3)OCO2 | 112% (inactive)
6 | Fc1ccc2c(c1)c(-c1nc(-c3c[nH]c4ncccc34)cs1)cn2CCCCN1CCCCC1 | -89.6% (active)
7 | O=C(Nc1ccncc1F)c1cn(CC2CC2)c2ccccc12 | 112% (inactive)
8 | COP(=S)(N1CC1)N1CC1 | 106% (inactive)
9 | C/C=C(\C)C(=O)O[C@@H]1C(O)[C@H]2OC(COC(=O)CCC(=O)CCCCCC[C@H](CCCCC)O[C@@H]3OC(C)[C@H](OC(C)=O)C(O)[C@H]3O2)[C@H]1OC(=O)/C=C/c1ccccc1 (some centres not stated) | -2.63% (active)
10 | CCc1ccccc1[C@@H]1C[C@]2(C)CCO[C@@H]2OO1 | 118% (inactive)
11 | CC(=O)O[C@H](C[C@H](C(C)C)N(C)C(=O)[C@@H](NC(=O)[C@H]1CCCCN1C)C(C)(C)C)c1nc(C(=O)N[C@@H](Cc2ccccc2)C[C@H](C)C(=O)O)cs1 | -59.1% (active)
12 | COc1ccc(C(=O)c2cc(OC)c(OC)c(OC)c2)cc1OC(C)=O | 16.3% (inactive)
13 | COc1ccc(N(CC(=O)NCCC[Te]c2ccccc2)C(=O)CNC(=O)OC(C)(C)C)cc1 | 86.9% (inactive)
14 | COC(=O)[C@@H](C)C[C@H](Cc1ccccc1)NC(=O)c1csc([C@@H](C[C@H](C(C)C)N(C)C(=O)[C@@H](NC(=O)[C@H]2CCCCN2C)C(C)C)OC(C)=O)n1 | -69.9% (active)
15 | CC[C@H](C)[C@@H]1OC(=O)C(C)(C)[C@H](O)[C@H](Cc2ccccc2)OC(=O)[C@H](C(C)C)OC(=O)[C@@H](NC(=O)c2cccc(NC=O)c2O)[C@@H](C)OC1=O | 43.6% (inactive)
16 | NC(=O)CNc1ccc([As]=[As]c2ccc(NCC(N)=O)cc2)cc1 (configuration not stated) | 76.8% (inactive)
17 | Fc1ccc2c(c1)c(-c1nc(-c3c[nH]c4ncccc34)cs1)cn2CCN1CCOCC1 | 38.4% (inactive)
18 | O=C([O][Hg][CH2]C1COCC([CH2][Hg][O]C(=O)c2ccccc2)O1)c1ccccc1 (configuration not stated) | -23.1% (active)
19 | O=[N+]([O-])CC(c1ccccc1Cl)c1c(-c2ccccc2)[nH]c2ccccc12 (configuration not stated) | 15% (inactive)

Row | SMILES | growth
20 | CCn1c2ccccc2c2cc(C(=O)c3cccc4c3CCCN4)ccc21 | 102% (inactive)
21 | COc1ccc(/C(C)=C(\c2ccc(OCCN3CCOCC3)cc2)c2ccc(OC(=O)Cc3ccccc3)cc2)cc1 | 109% (inactive)
22 | Cc1cc(N(CCCl)CCCl)ccc1C=Nc1ccc(-c2csc(Cc3ccccc3)n2)cc1 | 74.1% (inactive)
23 | Cc1ccc2c(C(C[N+](=O)[O-])c3cccs3)c(-c3ccccc3)[nH]c2c1 (configuration not stated) | 6.75% (active)
24 | O=C(CC1(O)C(=O)N(Cc2ccccc2)c2ccc(Cl)cc21)c1ccc(C(=O)NCC2CCC3(CC2)OOC2(CCCCC2)OO3)cc1 (configuration not stated) | -66.5% (active)
25 | CCOC(=O)CCC(NC(=O)C(Cc1ccc(N(CCCl)CCCl)cc1)NC=O)C(=O)OCC (configuration not stated) | 111% (inactive)
26 | COC(=O)[C@@H](C)C[C@H](Cc1ccccc1)NC(=O)c1csc([C@@H](C[C@H](C(C)C)N(C)C(=O)[C@@H](NC(=O)C23CC(NC(C)=O)(C2)C3)C2CC2)OC(C)=O)n1 | 32.5% (inactive)
27 | COC(=O)[C@]12CCC(C)(C)C[C@H]1[C@H]1C(=O)C[C@@H]3[C@@]4(C)C[C@@]5(CC(C)(C)[C@@H]4CC[C@@]3(C)[C@]1(C)CC2)OO[C@@](C)(C(F)(F)F)O5 | 134% (inactive)
28 | CNC(=O)Oc1ccc(N(C)C)cc1C(C)C | 115% (inactive)
29 | COc1ccc(/C=C\c2cc(OC)c(OC)c(OC)c2)cc1OCC(=O)Nc1nc2ccc(C(F)(F)F)cc2s1 | 95.3% (inactive)
30 | O=C(CC1(O)C(=O)N(Cc2ccccc2)c2ccc(F)cc21)c1ccc(C(=O)NCC2CCC3(CC2)OOC2(CCCCC2)OO3)cc1 (configuration not stated) | -63.3% (active)
31 | c1cnc2[nH]cc(-c3csc(-c4cn(CCCCN5CCCCC5)c5ccccc45)n3)c2c1 | 6.47% (active)
32 | COc1ccc(NC([Se])=NC23CC4CC(CC(C4)C2)C3)cc1 | -32.1% (active)
33 | Clc1cccc(Cl)c1Cl | 122% (inactive)
34 | C[C@]12CCc3sc(-c4ccccc4O)nc3C1=CC[C@@H]1[C@@H]2CC[C@]2(C)C(=O)CC[C@@H]12 | 108% (inactive)
35 | O=C(CC1(O)C(=O)Nc2ccccc21)c1ccc(C(=O)NCC2CCC3(CC2)OOC2(CCCCC2)OO3)cc1 (configuration not stated) | 80% (inactive)
36 | CCCOC(=O)N[C@H]1CCc2c(Br)c(OC)c(OC)c(OC)c2-c2ccc(SC)c(=O)cc21 | -31.9% (active)
37 | Cc1cc(C)c(CBr)c(C)c1 | 107% (inactive)
